Compound activity from PubChem BioAssay.
An excerpt weighted towards active compounds, which were near 18% of everything screened.
VDR inhibitor – Inhibitors of the vitamin D receptor (VDR): qHTS. Potency, µM, inactives show max response, negative = inhibition, most hits filed as inhibitors. VDR-SRC2-3 peptide fluorescence polarization, 2 h. Vitamin D3 receptor (Homo sapiens), P11473. AID 504847, 2011. 0.93% of 400,000 active
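The screen uses fluorescence polarization to detect compounds that interfere with recruitment of the SRC2-3 coactivator peptide to VDR; plates are read after 2 h at room temperature.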
DT40 TDP1 CPT – qHTS for Inhibitors of human tyrosyl-DNA phosphodiesterase 1 (TDP1): qHTS in cells in presence of CPT. chicken DT40 Tdp1-/-;hTDP1 cells + 20 nM CPT, ATP luminescence, 48 h. Potency, µM (titrated, usually from 46.2 µM), for the others: at the top dose activity change, negative = growth inhibition, most hits filed as inhibitors. 12% of 420,000 active; also: nearly all actives have a fitted effect of over 55% in size
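Chicken DT40 Tdp1-/- cells complemented with human TDP1, 400 cells/well, exposed to compounds plus 20 nM camptothecin for at least 48 h at 37 C; viability read as ATP content by CellTiter-Glo luminescence.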
PLK1 PBD inh – qHTS for Inhibitors of PLK1-PDB (polo-like kinase 1 - polo-box domain): Primary Screen | AID 720504, 2013 | Potency, µM, inactives show max response, negative = inhibition, hits mostly inhibitors | Plk1 PBD binding of FITC phosphopeptide, fluorescence polarization | 2.8% of 360,000 active | Serine/threonine-protein kinase PLK1 (Homo sapiens), P53350; also: series mostly up to about 57 µM; nearly all actives have a fitted effect of over 65% in size
TDP1 cell noCPT – qHTS for Inhibitors of human tyrosyl-DNA phosphodiesterase 1 (TDP1): qHTS in cells in absence of CPT; Potency, µM (series often up to 46.2 µM), for the others: at the highest dose activity change, negative = growth inhibition, hits mostly inhibitors; 15% of 420,000 active; DT40 Tdp1-/- hTDP1 cells, no CPT, ATP luminescence, 48 h; also: nearly all actives have a fitted effect of over 55% in size
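Compound effects on proliferation are scored in DT40 Tdp1-/-;hTDP1 cells in the absence of CPT. ATP levels (CellTiter-Glo luminescence) are recorded after a ≥48 hr, 37 °C incubation.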
TDP1 inh – qHTS Assay for Inhibitors of Tyrosyl-DNA Phosphodiesterase (TDP1); Potency, µM (highest dose often 130 µM), without a hit: at the top dose activity change, negative = inhibition, hits mostly inhibitors; Tyrosyl-DNA phosphodiesterase 1 (Homo sapiens), Q9NUW8; 0.28% of 350,000 active; recombinant TDP1, AlphaScreen DNA substrate cleavage; AID 485290, 2010; also: nearly all actives have a fitted effect of over 40% in size
Target sequence (Q9NUW8 whole entry, looked up): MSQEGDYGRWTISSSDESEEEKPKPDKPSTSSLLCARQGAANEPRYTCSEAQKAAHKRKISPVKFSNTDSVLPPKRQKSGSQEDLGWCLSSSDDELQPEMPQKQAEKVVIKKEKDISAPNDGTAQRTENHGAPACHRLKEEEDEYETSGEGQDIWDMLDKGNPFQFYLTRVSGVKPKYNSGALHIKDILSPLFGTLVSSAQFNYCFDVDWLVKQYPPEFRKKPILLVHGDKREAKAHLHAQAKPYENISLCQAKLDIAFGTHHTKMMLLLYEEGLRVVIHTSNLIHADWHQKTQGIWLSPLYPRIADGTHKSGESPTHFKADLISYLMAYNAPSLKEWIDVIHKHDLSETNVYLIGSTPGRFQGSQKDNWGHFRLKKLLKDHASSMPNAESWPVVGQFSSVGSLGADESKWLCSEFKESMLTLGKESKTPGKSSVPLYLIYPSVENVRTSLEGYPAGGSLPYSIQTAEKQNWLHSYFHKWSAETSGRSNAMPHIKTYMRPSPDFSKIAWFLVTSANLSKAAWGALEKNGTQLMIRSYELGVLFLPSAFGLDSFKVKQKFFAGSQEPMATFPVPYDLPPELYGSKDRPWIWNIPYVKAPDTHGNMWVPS
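Tdp1 1 nM final; 15 min RT w/ cpd; substrate 15 nM, 5 min; beads 10 ug/ml, 10 min; AlphaScreen read. Neg ctrl: no enzyme.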
KAT2A inh – qHTS Assay for Inhibitors of GCN5L2. Histone acetyltransferase KAT2A (Homo sapiens), Q92830. GCN5L2 HAT assay, ThioGlo1 CoA-SH fluorescence. Potency, µM (doses to about 58.9 µM), for inactives: at the top dose activity change, negative = inhibition, most hits filed as inhibitors. 0.21% of 390,000 active. AID 504327, 2011
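Compounds, pin-transferred from DMSO stocks, meet 20nM GCN5L2 for 15 min before the reaction begins with H3(1-25) peptide (75uM) and acetyl-CoA (70uM). Thiol-reactive ThioGlo1 reports CoA release over 20 min at room temperature.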
* hit, by the source's call; ? = inconclusive; / = no result given; ! = not active in a repeat; [ ] = another dose, or the depositor's remark. Calls follow the shape of the dose curve; as a rule, active = well fitted curve in the direction sought with a large enough effect; inconclusive = small, poorly fitted or top-dose-only effect, or another doubt; inactive = no such curve, though single readings can be large; an effect the other way counts as inactive or inconclusive. % is scaled to controls: 0 for no effect and ±100 for the full control effect; potency is read from the fitted curve at half-maximal effect.

SMILES | VDR inhibitor | DT40 TDP1 CPT | PLK1 PBD inh | TDP1 cell noCPT | TDP1 inh | KAT2A inh
CCOC(=O)c1c(/N=C/N(C)C)sc(/C=N/Nc2ccccc2)c1-c1ccccc1Cl | -6.4% | -15.4% | -10.6% | ? | 8.2% | -3.0%
CC1(C(=O)Nc2ccc(F)cc2F)CCN1C(=O)CCC1CCCC1 (stereo unspecified) | / | ? | -2.1% | 23.1µM* | / | /
C[C@H](NC(=O)C1CC(=O)N(c2ccc3c(c2)OCO3)C1)C(=O)NC1CCCCC1 (stereo partly specified) | ? | ? | 10.6µM* | ? | 0.3% | -0.6%
Cc1cc(C)cc(Oc2nc3ccccn3c(=O)c2/C=C(\C#N)C(=O)NC2CCS(=O)(=O)C2)c1 (stereo unspecified) | ? | ? | 0.2% | 9.2µM* | / | -13.5%
Clc1ccc(CN2CCN(c3ncccn3)CC2)c(Cl)c1 | 6.9% | -4.4% | 3.4% | 2.3% | / | -14.0%
Cn1c(=O)cc(OCCCC(=O)Nc2ccc(F)cc2)c2ccccc21 | 1.0% | 13µM* | / | 14.6µM* | 6.9% | -4.8%
C[C@H]1CN([C@@H](C)CO)C(=O)CCCn2nncc2CO[C@@H]1CN(C)Cc1ccc(-c2ccccc2)cc1 | / | 9.2µM* | -12.7% | 10.3µM* | / | /
O=C(Nc1cccc(-c2cn3ccccc3n2)c1)c1cccc(Cl)c1 | 4.4% | ? | -7.9% | 18.4µM* | 2.1% | -7.2%
CNC[C@@H]1Oc2cc(Br)ccc2S(=O)(=O)N([C@@H](C)CO)C[C@@H]1C | / | -15.8% | -5.6% | 0.3% | / | /
COC(=O)c1cccc(CC2(C)C(=O)Nc3cc(-c4ccccc4Cl)ccc32)c1 (stereo unspecified) | / | 16.4µM* | -11.9% | ? | / | /
C=CCN1C(=O)c2ccc(C(=O)N(CCOC)c3c(N)n(CCCC)c(=O)[nH]c3=O)cc2C1=O | 0.5% | 4.3% | -2.3% | -1.9% | -4.3% | 1.2%
CN(Cc1cn(C)nc1-c1ccccc1F)CC1CCCCO1 (stereo unspecified) | -18.5% | -8.7% | -3.3% | -0.9% | 2.7% | -13.0%
COc1ccc(C)cc1NC(=O)NC1CCN(Cc2ccccc2)CC1 | -3.6% | 23.1µM* | -2.6% | ? | 7.8% | -2.1%
NNCCc1ccccc1 | 0.7% | ? | -9.7% | 13µM*! | -5.2%[56.1 µM] | -10.3%
Cc1ccccc1-c1noc(-c2cccnc2N2CCN(c3ccccc3)CC2)n1 | 9.5% | -12.2% | / | ? | 8.6% | -2.0%
C=CCCC(=O)N1C[C@H]2CON(C)[C@H]2C[C@H]1c1ccc(-n2ccnc2)cc1 | / | -15.5% | -1.7% | 1.3% | / | /
C[C@@H]1CCCCO[C@H](CN(C)Cc2ccc(C(=O)O)cc2)[C@H](C)CN([C@@H](C)CO)C(=O)c2cc(NC(=O)Nc3ccc(C(F)(F)F)cc3)ccc2O1 | / | -3.8% | -20.8% | -6.7% | / | /
CCC1(CC)C(=O)C2=C3C1[C@H](C(=O)OC)CC(C(=O)OC)C[C@H]3[C@H]1C(=O)N(C)C(=O)[C@H]1[C@H]2C (stereo partly specified) | 11.9% | / | / | / | 5.0% | /
O=C(c1ccco1)c1coc2c1cc(O)c1ccccc12 | -21.8% | -17.6% | 29.9µM* | 6.7% | 7.1% | 2.3%
CCN(CC)CCCNC(=O)Cc1ccc(NC(=O)N2CCCCc3ccccc32)cc1 | -1.5% | -18.9% | / | -18.2% | 4.5% | -4.2%
C[C@H](CO)N1C[C@H](C)[C@@H](CN(C)C(=O)C2CCCCC2)OCc2cn(nn2)CCCC1=O | / | ? | -15.6% | 8.4% | / | /
COc1ccc(OC)c(NC(=O)Cn2ccn(-c3ccc(OC)c(OC)c3)c(=O)c2=O)c1 | 7.5% | -2.6% | / | 0.3% | 6.5% | -6.2%
CCN(C(=O)Cn1c(=O)oc2cc(Cl)ccc21)c1cccc(C(F)(F)F)c1 | -18.8% | ? | / | -24.8% | 2.9% | 0.9%
COc1ccc(-c2ccc3[nH]c4c(c3c2)CCN2C(=O)[C@@H]([C@H](C)O)[C@@H](N(C)C(=O)Nc3ccccc3)C[C@@H]42)cc1 | / | 13µM* | 7.7% | 6.51µM* | / | /
O=C1N=C(N2CCN(Cc3ccccc3)CC2)S/C1=C/c1cccs1 | 5.2% | -17.5% | -19.9% | 11.6µM* | 7.5% | 0.0%
SMILES | VDR inhibitor | DT40 TDP1 CPT | PLK1 PBD inh | TDP1 cell noCPT | TDP1 inh | KAT2A inh
CC(=O)Nc1cccc(-c2ccnc3c2CC(C(=O)NC(C)C)O3)c1 (stereo unspecified) | / | -21.7% | -15.2% | ? | / | /
Cc1ccc(NC(=O)CSc2nccn(-c3ccc4c(c3)OCCO4)c2=O)cc1 | -14.8% | 23.1µM* | -29.7% | 18.4µM* | 4.0% | -0.3%
CCCCn1c2nc3ccccc3nc2c2c(=O)n(CCC)cnc21 | 0.5% | ? | -10.7% | ? | 5.8% | -2.8%
O=C1c2cccc3cc([N+](=O)[O-])cc(c23)C(=O)N1CCN1CCCC1 | 9.0% | 0.206µM* | -12.3% | 0.13µM* | -1.3% | -0.2%
CCOC(=O)c1c(NC(=O)COC(=O)c2ccccn2)sc(C)c1C | -3.6% | 1.8% | -0.8% | 8.4% | 0.9% | -1.4%
COc1ccc(Cl)cc1C(=O)NCCS(=O)(=O)N1CCN(c2ccccc2OC)CC1 | 9.8% | ? | / | 18.4µM* | -0.6% | -2.6%
Cc1ccc(-c2nc3c(cnn3-c3ccccc3)c(=O)n2-c2cccc(Cl)c2)cc1 | 5.0% | 23.1µM* | / | 13µM* | 2.2%[12.3 µM] | -5.2%
Cc1ccc(C)c(CN2CCCN(Cc3cc(C)ccc3C)S2(=O)=O)c1 | -3.5% | ? | -0.7% | 9.2µM* | 1.9% | -3.1%
O=C(CNC(=O)c1ccccc1)Oc1cccc(Cl)c1 | 13.3% | 9.2% | 7.52µM* | 5.0% | / | /
Cc1ccc(N=C2NC(=O)/C(=C/c3cccn3C)S2)cc1C | -0.8% | 20.6µM* | -7.4% | 9.2µM* | 9.4% | -0.7%
O=C(CSc1nc2c(c(=O)[nH]1)CN(Cc1ccc3c(c1)OCO3)CC2)Nc1ccc(F)c(F)c1 | 4.8% | ? | / | ? | 11.4% | -8.4%
O=C(NCc1cc(C(F)(F)F)cc(C(F)(F)F)c1)c1cc(-c2cc(F)ccc2OCC2CCCO2)n[nH]1 (stereo unspecified) | / | -14.8% | 10.5% | 5.1% | / | /
CCOC(=O)c1cnc(-c2ccccc2O)nc1Cl | -5.8% | 9.1% | -13.4% | -16.1% | -2.7% | -10.9%
Oc1ccc(Cl)cc1-c1cc(-c2ccccc2Cl)[nH]n1 | -5.9% | -14.9% | -7.0% | -18.3% | 5.2% | -4.6%
CCn1c(SCC(=O)Nc2ccccc2Br)nnc1-c1cnccn1 | -23.4% | ? | 21.2µM* | -16.8% | -0.1% | 0.5%
